Here are results for 1 compound from PubChem BioAssay AID743382 (National Center for Advancing Translational Sciences (NCATS), 2014).

The structures appear in SMILES notation. Activity calls are given as the source filed them. Calls come from the whole dose curve.

The nature of the assay: qHTS for Inhibitors of PI5P4K: BT474 Cell Proliferation Assay for Probe SAR. Conditions: CellTiter-Glo ATP luminescence, 72 h. From the text:
In addition to finding PI5P, we discovered the type II phosphatidylinositol 5-phosphate 4-kinase (PI5P4K) family (alpha, beta, gamma isoforms) that catalyze the conversion of PI5P to PI(4,5)P2. Alternatively, PI(4,5)P2 can also be synthesized through phosphatidylinositol-4-phosphate (PI4P) by the type I phosphatidylinositol 4-phosphate 5-kinases (PI4P5K). These PI5P4K enzymes therefore represent one way by which cells can regulate endogenous PI5P levels and play important roles in insulin signaling and in stress responses. […] A qHTS PI5P4K-alpha ADP-Glo assay was developed to identify specific modulators of human PI5P4K, phosphatidylinositol-5-phosphate 4-kinase (Type II PIPK). […]
BT474 cells were cultured in DMEM with 10% FBS and plated in 1536-well white solid-bottom tissue-culture treated plates at a density of 500 cells per 5 microL well. […] After 72 hours of incubation at 37 degrees C 5% CO2 the level of ATo was measured using the Cell Titer Glo luciferase-coupled ATP detection system from Promega. This assays monitors cells by quantitating the amount of ATP present by luciferase, which in the presence of ATP converts pro-luciferin into the luminescent luciferin product. A compound that inhibits cell proliferation would result in a decrease in luminescence. […] The luminescence was read on a Viewlux (Perkin Elmer) plate reader.
With `O=C1Nc2ccc(C(=O)c3ccco3)cc2/C1=C/c1cc(Cl)c(O)c(Cl)c1`, the Potency was 10.5 µM (active).
